PubChem BioAssay (NCATS)
Results filed as inconclusive are left out. Where a call stands in place of a potency, no number is given. Calls of active or inactive are those of the source. Calls come from the whole dose curve; as a rule, active = well fitted curve in the direction sought with a large enough effect; inconclusive = small, poorly fitted or top-dose-only effect, or another doubt; inactive = no such curve, though single readings can be large; an effect the other way counts as inactive or inconclusive.

Columns and labels:
[1] = target: Ferritin light chain (Equus caballus) (UniProt P02791); experiment: qHTS Validation Assay for Identification of Novel General Anesthetics (AID 2323); note: series mostly up to about 77 µM
Summary of the method: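 Competitive displacement of the profluorescent anesthetic 1-AMA (50% saturated, PBS) from 10 uM apoferritin, 10 min, room temperature. Activity is normalized 380/535 nm fluorescence; concentration-response fitted with a four-parameter Hill equation.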

[2] = target: ATP-dependent DNA helicase Q1 (Homo sapiens) (UniProt P46063); experiment: qHTS Validation Assay for Inhibitors of RecQ-Like Dna Helicase 1 (RECQ1) (AID 2353)
Summary of the method: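 50 nM RECQ1T1 preincubated 15 min with compound in Tris pH 8.0 buffer with MgCl2, DTT, Tween-20 and 2.5 ug/ml poly(dI-dC); started with 200 nM TAMRA/BHQ-2 forked duplex and 2 mM ATP. Unwinding read as fluorescence (525/598 nm), two reads 2 h apart.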

[3] = Cytometric Cell-Based qHTS for Inhibitors of the mTORC1 Signaling Pathway in MEF (Tsc2-/-, p53-/-) Cells (AID 2660);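 note: percent of cells above a phospho-rpS6 to PI ratio cutoff in each well; series mostly up to about 38 µM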
Summary of the method: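 Immunofluorescence qHTS of rpS6 Ser235/236 phosphorylation: MEFs (Tsc2-/-, p53-/-) treated 24 h, 37 C, in DMEM + 10% FBS. Alexa-488 signal normalized to PI count, referenced to rapamycin (7.5 nM) and DMSO; PI cell number recorded for viability.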

[4] = High Content Imaging Cell-Based qHTS for Inhibitors of the mTORC1 Signaling Pathway in MEF (Tsc2-/-, p53-/-) Cells (AID 2666);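 note: percent of cells scored positive for phospho-rpS6 Ser235/236 immunostaining by imaging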; note: potency is the fitted concentration of half-maximal effect
Summary of the method: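 Phospho-rpS6 (Ser235/236) immunofluorescence, normalized and scored as % positive cells using rapamycin and DMSO controls, was read in empty-vector Tsc2-/-, p53-/- MEFs after 24 h compound exposure at 37 C; propidium iodide counted cells.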

[5] = High Content Imaging Cell-Based qHTS for Inhibitors of the mTORC1 Signaling Pathway in MEF Cells (AID 2667); note: potency is the fitted concentration of half-maximal effect
Summary of the method: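 WT MEFs (Tsc2-/-, p53-/- re-expressing Tsc2), in DMEM + 10% FBS, were treated with compound for 24 h at 37 C. Cells were then fixed and stained for phospho-rpS6 Ser235/236 with propidium iodide as cell count. Values are % positive cells, with thresholds set against rapamycin-treated cells.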

[6] = Validation screen for small molecules that induce DNA re-replication in MCF 10A normal breast cells (AID 463097); note: nearly all actives have a fitted effect of over 60% in size; note: potency is the fitted concentration of half-maximal effect
Summary of the method: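 Read-out is Hoechst total nuclear intensity by fluorescence scanning imager, flagging increased high-DNA-content nuclei. Compounds were incubated with MCF 10A cells for 48 hr (37 C, 5% CO2) before 40 min staining.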

[7] = target: Ubiquitin carboxyl-terminal hydrolase 2 (Homo sapiens) (UniProt O75604); experiment: qHTS Validation Assay for Inhibitors of Ubiquitin-specific Protease USP2a Using CHOP2 as the Reporter (AID 463106); note: potency is the fitted concentration of half-maximal effect
Summary of the method: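 USP2 core (10 nM final) was preincubated with compound 30 min at RT in pH 8.0 Tris/CaCl2/beta-ME/CHAPS buffer. Ub-CHOP2 and reporter substrate (25 nM final each) were then added, with fluorescence (Ex 485/Em 531) read after 60 min. Data were normalized to NEM full inhibition and fitted to concentration-response curves.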

[8] = Cytometry Cell-Based qHTS for Inhibitors of the mTORC1 Signaling Pathway in MEF cells (AID 2668); note: potency is the fitted concentration of half-maximal effect
Summary of the method: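 Phospho-rpS6 (Ser235/236) immunofluorescence over PI signal, scored as % positive cells using thresholds from 7.5 nM rapamycin and DMSO wells, after 24 h compound exposure of WT-Tsc2-rescued Tsc2-/-, p53-/- MEFs. PI cell count recorded for viability.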

[9] = target: RecQ-like DNA helicase BLM (Homo sapiens) (UniProt P54132); experiment: qHTS Validation Assay for Inhibitors of Bloom's syndrome helicase (BLM) (AID 2364); note: potency is the fitted concentration of half-maximal effect
Summary of the method: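 50 nM BLM preincubated 15 min at room temperature with compound in pH 8.0 Tris buffer containing 2.5 ug/ml poly(dI-dC); started with 200 nM TAMRA/BHQ-2 forked duplex and 2 mM ATP (final). Unwinding read as TAMRA fluorescence increase, two reads 2 h apart.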

Sequence of Ferritin light chain (Equus caballus) (P02791 2-175 limits assumed): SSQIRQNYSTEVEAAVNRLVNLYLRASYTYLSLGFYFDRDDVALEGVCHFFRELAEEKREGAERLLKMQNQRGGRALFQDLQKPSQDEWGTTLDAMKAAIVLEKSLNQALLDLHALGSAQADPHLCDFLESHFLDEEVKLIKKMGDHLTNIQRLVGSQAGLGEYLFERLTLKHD
Sequence of RecQ-like DNA helicase BLM (Homo sapiens) (P54132 whole entry, looked up): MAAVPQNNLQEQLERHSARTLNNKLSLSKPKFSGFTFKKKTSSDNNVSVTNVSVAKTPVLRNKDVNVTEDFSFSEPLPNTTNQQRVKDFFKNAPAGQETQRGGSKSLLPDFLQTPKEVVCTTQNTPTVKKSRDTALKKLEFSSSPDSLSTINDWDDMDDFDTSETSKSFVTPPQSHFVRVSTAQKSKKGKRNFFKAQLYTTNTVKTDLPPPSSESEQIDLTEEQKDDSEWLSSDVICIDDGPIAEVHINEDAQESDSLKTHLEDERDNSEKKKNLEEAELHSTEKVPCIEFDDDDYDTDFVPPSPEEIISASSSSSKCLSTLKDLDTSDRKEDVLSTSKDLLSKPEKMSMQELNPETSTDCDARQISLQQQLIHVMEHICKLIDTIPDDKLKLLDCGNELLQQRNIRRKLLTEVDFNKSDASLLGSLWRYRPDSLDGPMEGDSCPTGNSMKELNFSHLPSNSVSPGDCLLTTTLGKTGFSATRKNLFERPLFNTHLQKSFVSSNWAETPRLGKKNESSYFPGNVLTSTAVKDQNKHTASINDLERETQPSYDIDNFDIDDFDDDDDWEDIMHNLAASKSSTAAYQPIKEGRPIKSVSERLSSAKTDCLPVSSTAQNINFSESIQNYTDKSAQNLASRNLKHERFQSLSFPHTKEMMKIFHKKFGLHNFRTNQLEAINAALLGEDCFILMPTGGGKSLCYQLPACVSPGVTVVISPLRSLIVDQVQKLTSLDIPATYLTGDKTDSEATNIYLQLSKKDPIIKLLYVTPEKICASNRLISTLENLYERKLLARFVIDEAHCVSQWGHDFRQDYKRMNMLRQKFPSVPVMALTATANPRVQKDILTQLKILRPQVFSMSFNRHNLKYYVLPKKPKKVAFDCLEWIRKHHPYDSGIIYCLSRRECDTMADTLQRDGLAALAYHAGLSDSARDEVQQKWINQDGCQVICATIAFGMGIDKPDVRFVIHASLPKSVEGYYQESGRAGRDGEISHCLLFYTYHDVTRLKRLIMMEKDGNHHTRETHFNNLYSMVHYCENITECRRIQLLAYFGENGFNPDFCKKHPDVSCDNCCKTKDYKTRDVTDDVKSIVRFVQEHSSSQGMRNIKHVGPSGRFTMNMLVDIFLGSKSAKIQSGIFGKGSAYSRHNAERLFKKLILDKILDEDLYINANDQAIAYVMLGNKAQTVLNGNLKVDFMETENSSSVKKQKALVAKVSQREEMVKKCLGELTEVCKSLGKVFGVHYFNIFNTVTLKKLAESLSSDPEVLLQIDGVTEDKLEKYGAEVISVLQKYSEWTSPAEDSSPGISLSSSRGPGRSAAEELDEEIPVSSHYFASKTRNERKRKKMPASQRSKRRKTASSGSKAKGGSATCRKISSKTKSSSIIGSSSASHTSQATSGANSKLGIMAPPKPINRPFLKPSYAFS
Sequence of ATP-dependent DNA helicase Q1 (Homo sapiens) (P46063 whole entry, looked up): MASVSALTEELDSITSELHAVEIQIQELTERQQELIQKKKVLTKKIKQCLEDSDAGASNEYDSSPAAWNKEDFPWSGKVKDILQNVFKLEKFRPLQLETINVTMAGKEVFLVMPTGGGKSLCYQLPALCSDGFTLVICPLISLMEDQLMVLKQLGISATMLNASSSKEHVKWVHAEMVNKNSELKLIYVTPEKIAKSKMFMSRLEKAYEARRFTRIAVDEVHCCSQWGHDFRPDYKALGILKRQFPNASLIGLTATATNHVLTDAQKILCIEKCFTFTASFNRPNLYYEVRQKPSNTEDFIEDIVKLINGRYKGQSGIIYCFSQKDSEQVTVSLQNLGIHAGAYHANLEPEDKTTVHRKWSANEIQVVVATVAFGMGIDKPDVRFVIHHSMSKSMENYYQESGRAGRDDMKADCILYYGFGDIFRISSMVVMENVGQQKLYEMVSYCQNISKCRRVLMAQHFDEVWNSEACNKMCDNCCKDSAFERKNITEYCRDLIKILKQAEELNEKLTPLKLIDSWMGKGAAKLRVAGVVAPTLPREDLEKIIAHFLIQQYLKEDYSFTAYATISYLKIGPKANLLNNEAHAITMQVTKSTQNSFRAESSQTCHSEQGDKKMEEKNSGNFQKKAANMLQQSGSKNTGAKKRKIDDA
Sequence of Ubiquitin carboxyl-terminal hydrolase 2 (Homo sapiens) (O75604 whole entry, looked up): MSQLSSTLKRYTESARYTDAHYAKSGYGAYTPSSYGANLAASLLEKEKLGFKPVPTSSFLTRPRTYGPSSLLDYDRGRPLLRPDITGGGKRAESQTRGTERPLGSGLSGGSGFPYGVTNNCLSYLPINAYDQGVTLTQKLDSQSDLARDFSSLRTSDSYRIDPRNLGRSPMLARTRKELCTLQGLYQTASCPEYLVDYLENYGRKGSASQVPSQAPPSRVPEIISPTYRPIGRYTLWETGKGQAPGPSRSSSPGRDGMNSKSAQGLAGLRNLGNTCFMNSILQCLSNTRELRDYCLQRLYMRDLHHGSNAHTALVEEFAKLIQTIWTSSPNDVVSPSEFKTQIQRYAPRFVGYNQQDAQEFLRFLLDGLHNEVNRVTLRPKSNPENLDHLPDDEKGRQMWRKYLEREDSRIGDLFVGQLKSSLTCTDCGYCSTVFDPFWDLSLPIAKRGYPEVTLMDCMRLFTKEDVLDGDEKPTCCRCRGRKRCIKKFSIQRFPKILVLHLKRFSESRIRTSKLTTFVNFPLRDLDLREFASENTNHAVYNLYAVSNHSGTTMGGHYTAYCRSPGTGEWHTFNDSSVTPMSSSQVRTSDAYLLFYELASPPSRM

Structure (SMILES)	Potency [1]	Potency [2]	outcome [3]	Potency [4]	Potency [5]	Potency [6]	Potency [7]	Potency [8]	Potency [9]
CC(C)NCC(O)COc1ccc(CCOCC2CC2)cc1 (centres undefined)	inactive	inactive	inactive	inactive	inactive	inactive	inactive	–	–
CN1C(C(=O)Nc2ccccn2)=C(O)c2ccccc2S1(=O)=O	inactive	inactive	inactive	inactive	–	inactive	inactive	–	–
CN1C2CCC1CC(OC(=O)C(CO)c1ccccc1)C2 (centres undefined)	inactive	inactive	inactive	inactive	–	inactive	–	inactive	–
NC12CC3CC(CC(C3)C1)C2	inactive	inactive	inactive	inactive	–	inactive	inactive	–	–
Clc1ccc(C(c2ccccc2Cl)C(Cl)Cl)cc1 (centres undefined)	inactive	inactive	inactive	inactive	inactive	inactive	inactive	–	–
CN1CCN(C2=Nc3cc(Cl)ccc3Nc3ccccc32)CC1	inactive	inactive	inactive	inactive	–	inactive	inactive	–	–
Cc1cc(C(C)(C)C)c(O)c(C)c1CC1=NCCN1	inactive	inactive	inactive	inactive	–	inactive	inactive	–	–
O=C(C1CCCCC1)N1CC(=O)N2CCc3ccccc3C2C1 (centres undefined)	inactive	inactive	inactive	inactive	inactive	inactive	inactive	–	–
CN(C)c1nc(N(C)C)nc(N(C)C)n1	inactive	inactive	inactive	inactive	–	inactive	inactive	inactive	–
Cn1ccc2cc3c(cc21)CCN3C(=O)Nc1cccnc1	inactive	inactive	inactive	inactive	–	inactive	inactive	inactive	–
COc1ccc2[nH]cc(CCNC(C)=O)c2c1	inactive	inactive	inactive	inactive	inactive	inactive	inactive	inactive	–
Fc1ccc([C@@H]2CCNC[C@H]2COc2ccc3c(c2)OCO3)cc1	inactive	inactive	–	2.93 µM (active)	–	inactive	inactive	–	inactive
CN1CCN(CCCN2c3ccccc3Sc3ccc(Cl)cc32)CC1	inactive	inactive	–	–	–	–	inactive	–	inactive
CCc1cccc2c3c([nH]c12)C(CC)(CC(=O)O)OCC3 (centres undefined)	inactive	inactive	inactive	inactive	inactive	inactive	inactive	–	–
CCOC(=O)Nc1ccc(NCc2ccc(F)cc2)nc1N	inactive	inactive	inactive	inactive	–	–	inactive	–	28.2 µM (active)
CC12CC3CC(C)(C1)CC(N)(C3)C2	inactive	inactive	inactive	inactive	inactive	inactive	inactive	–	–
NCCc1cnc[nH]1	inactive	inactive	inactive	inactive	–	inactive	inactive	–	–
NC(=O)NO	inactive	inactive	inactive	inactive	inactive	inactive	inactive	–	–
COc1ccccc1OCC(O)CN1CCN(CC(=O)Nc2c(C)cccc2C)CC1 (centres undefined)	inactive	inactive	inactive	inactive	inactive	inactive	inactive	inactive	–
COc1ccc(C2CNC(=O)C2)cc1OC1CCCC1 (centres undefined)	inactive	inactive	inactive	inactive	–	inactive	inactive	–	–
CS(=O)(=O)Nc1ccc([N+](=O)[O-])cc1Oc1ccccc1	inactive	inactive	inactive	inactive	–	inactive	inactive	inactive	–
OCCN(CCO)c1nc(N2CCCCC2)c2nc(N(CCO)CCO)nc(N3CCCCC3)c2n1	–	inactive	inactive	inactive	–	12.6 µM (active)	–	inactive	–
COc1cc2nc(N(C)CCCNC(=O)C3CCCO3)nc(N)c2cc1OC (centres undefined)	–	–	inactive	inactive	inactive	–	inactive	–	–
Cc1cc(C(C)(C)C)cc(C)c1CC1=NCCN1	–	inactive	inactive	inactive	inactive	inactive	inactive	–	–
OCCN1CCN(CCCN2c3ccccc3Sc3ccc(C(F)(F)F)cc32)CC1	–	inactive	–	–	–	–	inactive	–	inactive
Clc1ccccc1C(c1ccccc1)(c1ccccc1)n1ccnc1	–	inactive	inactive	inactive	inactive	–	inactive	inactive	–
Clc1ccc2c(c1)C(N1CCNCC1)=Nc1ccccc1O2	–	inactive	–	inactive	–	inactive	inactive	–	inactive

Structure (SMILES)	Potency [1]	Potency [2]	outcome [3]	Potency [4]	Potency [5]	Potency [6]	Potency [7]	Potency [8]	Potency [9]
Cc1ccc(C(=O)Nc2ccc(S(=O)(=O)O)c3cc(S(=O)(=O)O)cc(S(=O)(=O)O)c23)cc1NC(=O)c1cccc(NC(=O)Nc2cccc(C(=O)Nc3cc(C(=O)Nc4ccc(S(=O)(=O)O)c5cc(S(=O)(=O)O)cc(S(=O)(=O)O)c45)ccc3C)c2)c1	inactive	–	inactive	inactive	–	inactive	3.29 µM (active)	inactive	inactive
O=C(Nc1ccc([N+](=O)[O-])cc1Cl)c1cc(Cl)ccc1O	–	inactive	inactive	inactive	2.07 µM (active)	0.316 µM (active)	inactive	1.17 µM (active)	–
CC#C[C@]1(O)CC[C@H]2[C@@H]3CCC4=CC(=O)CCC4=C3[C@@H](c3ccc(N(C)C)cc3)C[C@@]21C	–	–	inactive	inactive	–	–	inactive	–	–
Clc1ccc2nsnc2c1NC1=NCCN1	–	–	inactive	inactive	–	–	inactive	inactive	–
Cc1cnc(C(=O)NCCc2ccc(S(=O)(=O)NC(=O)NC3CCCCC3)cc2)cn1	–	inactive	inactive	inactive	inactive	inactive	inactive	–	–
NCCCCCC(=O)O	inactive	–	inactive	inactive	–	inactive	inactive	–	inactive
COC(=O)Nc1nc2ccc(C(=O)c3cccs3)cc2[nH]1	inactive	inactive	–	inactive	–	0.158 µM (active)	inactive	–	–
O=C(c1ccc(OCCN2CCCCC2)cc1)c1c(-c2ccc(O)cc2)sc2cc(O)ccc12	–	inactive	–	inactive	–	11.2 µM (active)	inactive	–	–
NCCS(=O)(=O)O	inactive	inactive	inactive	inactive	–	inactive	inactive	–	–
O=C1Cc2cc(CCN3CCN(c4nsc5ccccc45)CC3)c(Cl)cc2N1	–	–	–	inactive	–	–	inactive	–	–
CCCCc1oc2ccccc2c1C(=O)c1cc(I)c(OCCN(CC)CC)c(I)c1	–	inactive	inactive	inactive	13.1 µM (active)	–	inactive	–	–
CN(C)C(=O)C(CCN1CCC(O)(c2ccc(Cl)cc2)CC1)(c1ccccc1)c1ccccc1	–	inactive	–	–	–	–	inactive	–	–
O=c1c(O)c(-c2ccc(O)c(O)c2)oc2cc(O)cc(O)c12	inactive	–	inactive	inactive	inactive	inactive	–	inactive	–
CN(Cc1cnc2nc(N)nc(N)c2n1)c1ccc(C(=O)N[C@@H](CCC(=O)O)C(=O)O)cc1	–	inactive	inactive	inactive	–	inactive	inactive	–	–
C[C@H]1c2cccc(O)c2C(O)=C2C(=O)[C@]3(O)C(O)=C(C(N)=O)C(=O)[C@@H](N(C)C)[C@@H]3[C@@H](O)[C@@H]21	–	–	inactive	inactive	inactive	–	inactive	–	–
CCOC(=O)C(C)(C)Oc1ccc(Cl)cc1	–	inactive	inactive	inactive	inactive	inactive	inactive	inactive	inactive
CC1COc2c(N3CCN(C)CC3)c(F)cc3c(=O)c(C(=O)O)cn1c23 (centres undefined)	–	inactive	inactive	inactive	–	inactive	inactive	inactive	inactive
COc1ccccc1OCCNCC(O)COc1cccc2[nH]c3ccccc3c12 (centres undefined)	–	–	inactive	inactive	–	–	inactive	–	–
CCOC(=O)c1ncn2c1CN(C)C(=O)c1cc(F)ccc1-2	–	inactive	inactive	inactive	–	inactive	inactive	–	–
CN(C)CCCN1c2ccccc2CCc2ccc(Cl)cc21	–	inactive	inactive	inactive	–	inactive	inactive	–	inactive
CCN1CCCC1CNC(=O)c1cc(S(=O)(=O)CC)c(N)cc1OC (centres undefined)	–	–	inactive	inactive	inactive	–	inactive	–	–
CC(C)C(=O)Nc1ccc([N+](=O)[O-])c(C(F)(F)F)c1	–	inactive	inactive	inactive	inactive	inactive	inactive	inactive	inactive
Nc1ccn([C@H]2CC[C@@H](CO)O2)c(=O)n1	inactive	inactive	inactive	inactive	–	inactive	inactive	–	–
C[C@](N)(Cc1ccc(O)c(O)c1)C(=O)O	inactive	inactive	–	–	–	inactive	inactive	–	–
NC(CO)C(=O)NNCc1ccc(O)c(O)c1O (centres undefined)	–	inactive	inactive	inactive	–	inactive	inactive	–	inactive
Cc1cn([C@H]2C[C@H](N=[N+]=[N-])[C@@H](CO)O2)c(=O)[nH]c1=O	–	–	inactive	inactive	inactive	–	inactive	–	–
